Records with an inconclusive call do not appear. Calls of active or inactive are those of the source. Rule for the calls, unless noted: active = hit-call score of the fitted dose curve at least 0.9, where 1 is the maximum; inactive = score below 0.9.
How the values were obtained:
[1] = biological target: Oxysterols receptor LXR-alpha (Homo sapiens) (UniProt Q13133); assay: ATG_LXRa_TRANS: Attagene TRANS-FACTORIAL HepG2 Assay for human Liver X Receptor alpha (LXRa) (AID 2282980; active = hit-call score of the fitted dose curve at least 0.9, where 1 is the maximum); settings: HepG2 Attagene TRANS reporter, LXRa transactivation
How it was run: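 In this multiplexed TRANS system, compounds act on HepG2 cells carrying GAL4-UAS reporter units and a receptor-GAL4 fusion for 24 h. Induced reporter RNA is amplified, fluorescently labelled and sized by capillary electrophoresis, with DMSO as baseline.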

[2] = biological target: Oxysterols receptor LXR-beta (Homo sapiens) (UniProt P55055); assay: ATG_LXRb_TRANS: Attagene TRANS-FACTORIAL HepG2 Assay for human Liver X Receptor beta (LXRb) (AID 2282981; active = hit-call score of the fitted dose curve at least 0.9, where 1 is the maximum); settings: HepG2 Attagene TRANS GAL4-LXRb reporter, mRNA
How it was run: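 Multiplexed reporter assay, HepG2, 24 h dosing. Fluorescence of labelled RT-PCR products after capillary electrophoresis gives transcript level; positive fitting direction relative to DMSO.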

[3] = ATG_M_32_TRANS: Attagene TRANS-FACTORIAL HepG2 Assay for M32 Transcription Factor (Internal Marker) (AID 2282984; active = hit-call score of the fitted dose curve at least 0.9, where 1 is the maximum;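 note: transcript level of a background control reporter unit measured by RT-PCR and capillary electrophoresis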); settings: HepG2 Attagene TRANS M32 internal marker reporter
How it was run: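 Internal-marker readout from a multiplexed transcription reporter panel. HepG2 cells were transfected with GAL4-UAS reporter units, treated 24 hours, and reporter transcript levels determined by fluorescence after RT-PCR and capillary separation.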

[4] = biological target: Nuclear receptor subfamily 4 group A member 2 (Homo sapiens) (UniProt P43354); assay: ATG_NURR1_TRANS: Attagene TRANS-FACTORIAL HepG2 Assay for human Nuclear Receptor Related Protein 1 (NURR1) (AID 2282985; active = hit-call score of the fitted dose curve at least 0.9, where 1 is the maximum); settings: HepG2 Attagene TRANS reporter, mRNA readout
How it was run: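 Endpoint: reporter mRNA increase relative to DMSO. HepG2 cells transfected with reporter units, treated 24 h; RNA processed by RT-PCR, labelling, HpaI digestion and capillary electrophoresis.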

[5] = biological target: Transcriptional activator Myb (Homo sapiens) (UniProt P10242); assay: ATG_Myb_CIS: Attagene CIS-FACTORIAL HepG2 Assay for human Myeloblastosis (Myb) Proto-Oncogene Transcription Factor (AID 2282986); settings: HepG2 Attagene CIS-FACTORIAL Myb reporter transcription; actives raise or lower the signal
How it was run: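 Fluorescence signals from capillary electrophoresis of RT-PCR-amplified reporter cDNA give the read-out. Cells: HepG2 transfected with multiple cis-regulated reporter units. Exposure lasts 24 hours; DMSO defines baseline for gain or loss of signal.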

[6] = biological target: Nuclear respiratory factor 1 (Homo sapiens) (UniProt Q16656); assay: ATG_NRF1_CIS: Attagene CIS-FACTORIAL HepG2 Assay for human Nuclear Respiratory Factor 1 (NRF1) Orphan Gene (AID 2282987); settings: HepG2 NRF1 cis-element reporter, Attagene multiplex; actives raise or lower the signal
How it was run: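 Transcriptional reporter readout, one component of a 52-endpoint multiplexed HepG2 panel. Exposure 24 h; mRNA detected via RT-PCR and fluorescent capillary electrophoresis; fitting in both directions against DMSO.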

[7] = ATG_NFI_CIS: Attagene CIS-FACTORIAL HepG2 Assay for human Nuclear Factor I (NFI) (AID 2282989); settings: HepG2 cis-regulatory reporter, NFI response element transcription; actives raise or lower the signal
How it was run: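 Multiplexed cis-reporter system in human HepG2 cells reports native TF activity as reporter mRNA induction 24 h post-dose. Fragments labelled with 6-FAM, HpaI-digested and resolved by capillary electrophoresis; activity fitted both directions versus DMSO.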

[8] = biological target: Myc proto-oncogene protein (Homo sapiens) (UniProt P01106); assay: ATG_Myc_CIS: Attagene CIS-FACTORIAL HepG2 Assay for human Myelocytomatosis (Myc) Proto-Oncogene Transcription Factor (AID 2282990); settings: HepG2, Attagene cis-reporter transcription factor activity; actives raise or lower the signal
How it was run: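 Transiently transfected HepG2 cells bearing cis-promoter reporter units for endogenous transcription factors; 24 h exposure. Reporter mRNA measured by RT-PCR, 6-FAM primer extension, HpaI cut and capillary electrophoresis; bidirectional fit relative to DMSO.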

[9] = ATG_NF_kB_CIS: Attagene CIS-FACTORIAL HepG2 Assay for human Nuclear Factor Kappa B (NF-kB) (AID 2282991); settings: HepG2 Attagene cis-factorial NF-kB reporter mRNA; actives raise or lower the signal
How it was run: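 HepG2, transient multi-reporter transfection, cis promoter elements (endogenous TFs). 24 h exposure. Total RNA → RT → PCR → 6-FAM label → HpaI → CE. Gain/loss vs DMSO.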

[10] = ATG_NRF2_ARE_CIS: Attagene CIS-FACTORIAL HepG2 Assay for human Nuclear Factor Erythroid 2 Related Factor 2 (NFR2) response to Antioxidant Response Elements (ARE) (AID 2282992); settings: HepG2 Attagene ARE/NRF2 reporter, transcription factor activity; actives raise or lower the signal;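 for AC50: reporter mRNA level measured by RT-PCR and capillary electrophoresis fluorescence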
How it was run: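 Readout: reporter mRNA quantified by RT-PCR plus FAM-labelled primer extension, HpaI digestion and capillary electrophoresis, 24 h after dosing transfected HepG2 cells. Gain or loss of signal is fitted bidirectionally against DMSO baseline.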

[11] = ATG_Oct_MLP_CIS: Attagene CIS-FACTORIAL HepG2 Assay for human Octamer-Binding Transcription Factor (Oct) (AID 2282993); settings: HepG2 Attagene cis-factorial Oct reporter, mRNA; actives raise or lower the signal
How it was run: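 After 24 h compound exposure, transfected HepG2 cells were lysed for total RNA; reporter-specific cDNA was PCR-amplified, fluorescently labelled and sized by capillary electrophoresis. Bidirectional curve fitting used DMSO as baseline.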

[12] = biological target: Cellular tumor antigen p53 (Homo sapiens) (UniProt P04637); assay: ATG_p53_CIS: Attagene CIS-FACTORIAL HepG2 Assay for human p53 Transcription Factor (AID 2282994); settings: HepG2 p53 cis-element reporter, Attagene mRNA; actives raise or lower the signal
How it was run: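 Read-out: reporter mRNA by RT-PCR plus capillary electrophoresis with fluorescence detection. Human HepG2 liver cells carried transfected multi-reporter cis-element constructs, dosed 24 h. Gain or loss of signal fitted bidirectionally against DMSO control.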

[13] = ATG_M_06_TRANS: Attagene TRANS-FACTORIAL HepG2 Assay for M06 Transcription Factor (Internal Marker) (AID 2282983; active = hit-call score of the fitted dose curve at least 0.9, where 1 is the maximum); settings: HepG2 Attagene TRANS M06 internal marker reporter
How it was run: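 Multi-reporter-transfected HepG2, 24 h treatment; reporter transcripts quantified via RT-PCR, primer-extension labelling and CE. DMSO-normalized gain-of-signal fit.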

[14] = BSK_3C_TissueFactor: BioMAP Diversity Plus: 3C Assay for Tissue Factor Biomarker Activity (AID 2282997); settings: BioMAP 3C HUVEC, tissue factor biomarker readout; actives raise or lower the signal
How it was run: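 In this endothelial system, HUVEC are treated for 24 h and Tissue Factor is assessed by ELISA, normalised to DMSO.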

[15] = BSK_3C_VCAM1: BioMAP Diversity Plus: 3C Assay for Vascular cell adhesion molecule 1 (VCAM1) Biomarker Activity (AID 2282999); settings: BioMAP 3C HUVEC, VCAM1 ELISA, cytokine-stimulated; actives raise or lower the signal
How it was run: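 HUVEC primary cells, 24 h compound exposure; VCAM-1 by ELISA; gain/loss of signal fitted bidirectionally vs DMSO baseline.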

[16] = biological target: Hepatocyte nuclear factor 4-alpha (Homo sapiens) (UniProt P41235); assay: ATG_HNF4a_TRANS: Attagene TRANS-FACTORIAL HepG2 Assay for human Hepatocyte Nuclear Factor 4 alpha (HNF4a) (AID 2282982; active = hit-call score of the fitted dose curve at least 0.9, where 1 is the maximum); settings: HepG2 HNF4a transactivation reporter, mRNA readout
How it was run: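 Endpoint reflects transcriptional activation of a GAL4-UAS reporter by an HNF4a-GAL4 chimera in transfected HepG2 cells, 24 h post-dosing. Fluorescence from RT-PCR products separated by capillary electrophoresis; DMSO baseline.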

Measured: AC50

Sequence of Myc proto-oncogene protein (Homo sapiens) (P01106 whole entry, looked up): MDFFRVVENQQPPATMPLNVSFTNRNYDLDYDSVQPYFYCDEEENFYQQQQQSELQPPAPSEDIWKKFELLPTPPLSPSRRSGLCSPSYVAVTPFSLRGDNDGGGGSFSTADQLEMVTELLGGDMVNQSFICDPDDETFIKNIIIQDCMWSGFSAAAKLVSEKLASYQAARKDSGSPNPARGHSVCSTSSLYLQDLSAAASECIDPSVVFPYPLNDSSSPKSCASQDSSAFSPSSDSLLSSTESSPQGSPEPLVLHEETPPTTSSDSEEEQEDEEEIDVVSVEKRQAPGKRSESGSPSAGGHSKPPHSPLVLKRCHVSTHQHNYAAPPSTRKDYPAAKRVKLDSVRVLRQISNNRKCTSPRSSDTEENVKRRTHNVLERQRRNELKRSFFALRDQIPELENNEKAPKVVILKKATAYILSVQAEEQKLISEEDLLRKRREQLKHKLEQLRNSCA
Sequence of Oxysterols receptor LXR-beta (Homo sapiens) (P55055 whole entry, looked up, the tested form may be a part): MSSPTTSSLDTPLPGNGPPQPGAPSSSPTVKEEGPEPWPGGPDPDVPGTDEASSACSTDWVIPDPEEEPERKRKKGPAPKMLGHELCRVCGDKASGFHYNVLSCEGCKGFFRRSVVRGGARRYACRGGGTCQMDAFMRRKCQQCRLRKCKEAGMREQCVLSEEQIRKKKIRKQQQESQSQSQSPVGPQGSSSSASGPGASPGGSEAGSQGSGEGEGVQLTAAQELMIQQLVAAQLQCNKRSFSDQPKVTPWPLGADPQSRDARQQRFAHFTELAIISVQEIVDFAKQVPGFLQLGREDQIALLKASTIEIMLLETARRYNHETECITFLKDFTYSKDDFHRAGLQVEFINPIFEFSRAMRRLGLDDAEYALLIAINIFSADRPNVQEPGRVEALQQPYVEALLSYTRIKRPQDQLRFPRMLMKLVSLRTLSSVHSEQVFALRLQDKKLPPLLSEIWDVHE
Sequence of Transcriptional activator Myb (Homo sapiens) (P10242 whole entry, looked up): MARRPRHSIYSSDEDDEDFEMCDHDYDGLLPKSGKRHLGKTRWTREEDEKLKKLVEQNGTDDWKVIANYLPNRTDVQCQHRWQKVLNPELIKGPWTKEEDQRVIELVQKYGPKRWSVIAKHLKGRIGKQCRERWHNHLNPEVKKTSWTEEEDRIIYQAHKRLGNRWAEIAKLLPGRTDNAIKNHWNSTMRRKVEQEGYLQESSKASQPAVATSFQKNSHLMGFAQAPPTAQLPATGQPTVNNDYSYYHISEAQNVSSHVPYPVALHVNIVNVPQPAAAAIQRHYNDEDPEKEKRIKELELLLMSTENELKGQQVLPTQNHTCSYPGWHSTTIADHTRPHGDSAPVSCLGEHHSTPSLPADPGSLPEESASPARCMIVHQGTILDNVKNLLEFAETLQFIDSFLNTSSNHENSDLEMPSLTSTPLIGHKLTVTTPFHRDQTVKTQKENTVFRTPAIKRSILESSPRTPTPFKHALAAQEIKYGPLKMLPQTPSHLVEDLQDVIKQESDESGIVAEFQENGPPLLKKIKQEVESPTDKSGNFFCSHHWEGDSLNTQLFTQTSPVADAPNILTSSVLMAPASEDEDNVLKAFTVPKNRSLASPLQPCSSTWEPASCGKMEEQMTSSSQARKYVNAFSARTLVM
Sequence of Nuclear respiratory factor 1 (Homo sapiens) (Q16656 whole entry, looked up): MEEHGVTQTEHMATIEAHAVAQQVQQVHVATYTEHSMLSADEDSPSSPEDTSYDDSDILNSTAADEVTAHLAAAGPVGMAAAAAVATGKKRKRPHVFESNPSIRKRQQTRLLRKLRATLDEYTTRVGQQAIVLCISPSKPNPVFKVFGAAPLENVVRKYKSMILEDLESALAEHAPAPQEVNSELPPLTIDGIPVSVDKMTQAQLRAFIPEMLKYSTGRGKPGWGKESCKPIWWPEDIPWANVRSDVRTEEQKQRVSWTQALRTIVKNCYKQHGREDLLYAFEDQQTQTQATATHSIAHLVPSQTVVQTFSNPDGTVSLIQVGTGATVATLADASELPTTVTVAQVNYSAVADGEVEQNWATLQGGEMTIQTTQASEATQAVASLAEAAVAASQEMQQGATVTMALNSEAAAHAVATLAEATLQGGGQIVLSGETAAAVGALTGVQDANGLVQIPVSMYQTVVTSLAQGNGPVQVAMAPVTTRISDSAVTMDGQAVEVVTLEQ
Sequence of Hepatocyte nuclear factor 4-alpha (Homo sapiens) (P41235 whole entry, looked up, the tested form may be a part): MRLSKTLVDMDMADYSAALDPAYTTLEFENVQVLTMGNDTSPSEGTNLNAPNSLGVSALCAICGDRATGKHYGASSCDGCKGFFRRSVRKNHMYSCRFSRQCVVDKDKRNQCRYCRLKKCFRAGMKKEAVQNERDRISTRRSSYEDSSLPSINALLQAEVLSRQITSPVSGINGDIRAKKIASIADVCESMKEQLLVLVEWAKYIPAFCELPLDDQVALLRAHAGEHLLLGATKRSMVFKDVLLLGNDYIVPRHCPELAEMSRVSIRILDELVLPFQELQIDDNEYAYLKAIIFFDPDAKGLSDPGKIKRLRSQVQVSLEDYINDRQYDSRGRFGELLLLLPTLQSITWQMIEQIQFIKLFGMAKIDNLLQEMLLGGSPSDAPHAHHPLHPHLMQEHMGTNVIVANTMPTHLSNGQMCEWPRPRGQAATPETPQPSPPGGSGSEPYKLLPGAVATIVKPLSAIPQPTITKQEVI
Sequence of Cellular tumor antigen p53 (Homo sapiens) (P04637 whole entry, looked up): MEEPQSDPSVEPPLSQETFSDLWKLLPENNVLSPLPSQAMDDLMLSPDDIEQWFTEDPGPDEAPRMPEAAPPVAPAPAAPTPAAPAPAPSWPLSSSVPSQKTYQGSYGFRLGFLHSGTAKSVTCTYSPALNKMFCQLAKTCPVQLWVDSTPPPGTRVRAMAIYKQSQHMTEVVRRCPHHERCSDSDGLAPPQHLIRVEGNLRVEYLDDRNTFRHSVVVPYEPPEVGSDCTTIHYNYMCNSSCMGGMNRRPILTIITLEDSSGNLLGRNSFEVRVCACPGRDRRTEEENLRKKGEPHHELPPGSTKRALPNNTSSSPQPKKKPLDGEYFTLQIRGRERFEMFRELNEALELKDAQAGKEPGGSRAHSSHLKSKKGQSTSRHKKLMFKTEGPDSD
Sequence of Nuclear receptor subfamily 4 group A member 2 (Homo sapiens) (P43354 whole entry, looked up): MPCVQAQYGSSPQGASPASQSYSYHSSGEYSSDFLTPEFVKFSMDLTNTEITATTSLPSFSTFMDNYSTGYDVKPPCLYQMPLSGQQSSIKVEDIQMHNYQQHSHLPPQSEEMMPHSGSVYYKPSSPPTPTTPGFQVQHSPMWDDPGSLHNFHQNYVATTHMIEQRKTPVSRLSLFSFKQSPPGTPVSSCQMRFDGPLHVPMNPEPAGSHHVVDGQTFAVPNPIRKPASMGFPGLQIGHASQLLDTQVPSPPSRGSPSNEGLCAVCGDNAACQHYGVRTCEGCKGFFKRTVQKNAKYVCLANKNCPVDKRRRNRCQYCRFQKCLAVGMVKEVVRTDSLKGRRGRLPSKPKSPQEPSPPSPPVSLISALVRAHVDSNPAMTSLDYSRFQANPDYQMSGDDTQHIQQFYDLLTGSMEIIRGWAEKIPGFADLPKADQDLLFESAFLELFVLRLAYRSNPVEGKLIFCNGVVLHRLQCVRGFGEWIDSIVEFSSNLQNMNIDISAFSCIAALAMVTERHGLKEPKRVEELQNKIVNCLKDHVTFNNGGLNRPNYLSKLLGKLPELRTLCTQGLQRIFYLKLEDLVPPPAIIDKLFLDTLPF
Sequence of Oxysterols receptor LXR-alpha (Homo sapiens) (Q13133 whole entry, looked up, the tested form may be a part): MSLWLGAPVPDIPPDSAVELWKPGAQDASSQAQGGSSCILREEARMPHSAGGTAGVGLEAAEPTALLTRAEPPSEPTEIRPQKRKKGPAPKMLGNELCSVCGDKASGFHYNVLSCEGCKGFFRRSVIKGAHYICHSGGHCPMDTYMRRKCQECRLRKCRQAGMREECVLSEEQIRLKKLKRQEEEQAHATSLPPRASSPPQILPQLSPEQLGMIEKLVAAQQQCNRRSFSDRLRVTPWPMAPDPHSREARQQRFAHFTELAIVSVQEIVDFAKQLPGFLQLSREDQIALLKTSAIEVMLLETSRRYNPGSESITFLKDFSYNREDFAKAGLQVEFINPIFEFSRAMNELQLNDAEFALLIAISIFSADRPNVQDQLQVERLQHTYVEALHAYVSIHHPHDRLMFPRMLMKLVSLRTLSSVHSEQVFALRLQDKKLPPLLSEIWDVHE

C=C(C)CCCC(C)CCO (centres undefined)
active: [10] 59.7 µM
not listed: [12] | [13] | [14] | [15] | [16]
inactive: all other assays above

CCCCCCOc1ccc(O)cc1
active: [10] 18.7 µM | [11] 33.4 µM
not listed: [4] | [13] | [14] | [15] | [16]
inactive: all other assays above

CC(=O)OCC=C(C)CCC=C(C)CCC=C(C)C
active: [6] 154 µM | [7] 157 µM | [10] 49.5 µM
not listed: [3] | [12] | [16]
inactive: all other assays above

CC(C)=CC(=O)O
not listed: [2] | [12] | [14] | [15]
inactive: all other assays above

CN(C)C
inactive: [1] | [2] | [3] | [5] | [6] | [7] | [8] | [10] | [12]

CC(C)(C)C1CCC(O)CC1 (centres undefined)
not listed: [3] | [4] | [13] | [14] | [15] | [16]
inactive: all other assays above

OCC=Cc1ccccc1
active: [10] 65.9 µM
not listed: [3] | [11] | [12] | [13] | [14] | [15]
inactive: all other assays above

CNC(=C[N+](=O)[O-])NCCSCc1ccc(CN(C)C)o1
not listed: [13] | [14] | [15] | [16]
inactive: all other assays above

CCCO
not listed: [2] | [12] | [13] | [14] | [15] | [16]
inactive: all other assays above

OC[C@@H](O)[C@H](O)[C@@H](O)[C@@H](O)CO
not listed: [2] | [4] | [11] | [13] | [14] | [15]
inactive: all other assays above

NC(=O)NC(N)=O
not listed: [9] | [14] | [15]
inactive: all other assays above

CC(C)=CCCC(C)=CC(=O)O
inactive: [1] | [2] | [5] | [6] | [7] | [8] | [9] | [10] | [12]

CCCCCCCCOC(C)=O
not listed: [3] | [14] | [15]
inactive: all other assays above

COc1ccccc1NC(=O)CC(C)=O
not listed: [11] | [13]
inactive: all other assays above

CCCCCCCCCCOC(=O)c1ccccc1C(=O)OCCCCCCCC
not listed: [2] | [3] | [4] | [13] | [14] | [15]
inactive: all other assays above

CC(C)C(=O)c1ccccc1
not listed: [2] | [4] | [14] | [15]
inactive: all other assays above

CCCCCC#CC(=O)OC
inactive: [1] | [13] | [3] | [5] | [7] | [8] | [11] | [12]
active: [9] 23.1 µM | [10] 23.9 µM

CC(C)N1C(=O)c2ccccc2C1=O
not listed: [2] | [4] | [14] | [15] | [16]
inactive: all other assays above

C=CCCCCCCCCC(=O)OCC
active: [10] 61.7 µM
not listed: [2] | [9] | [12] | [14] | [15] | [16]
inactive: all other assays above

Nc1cc([N+](=O)[O-])ccc1C(=O)O
active: [10] 51.8 µM
not listed: [3] | [9] | [13] | [14] | [15]
inactive: all other assays above

CCCCOCC(C)OCC(C)O (centres undefined)
not listed: [4] | [12] | [13] | [14] | [15]
inactive: all other assays above

CCCCN(CCCC)CCCCCCN(CCCC)CCCC
not listed: [4] | [9] | [13] | [14] | [15] | [16]
inactive: all other assays above

O=Cc1ccccc1O
not listed: [11] | [13] | [14] | [15]
inactive: all other assays above

Source: PubChem BioAssay (EPA / NIEHS)
